Reference: the supplement of paper PMC7156485

Each compound was assayed on HCC1569 (assay: cell number relative to DMSO (% of DMSO); higher = more cells (less growth inhibition / toxicity)). Settings: concentration: 10 µM; 24 h.
Summary of the method: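 In 384-well plates holding 800 HCC1569 or TDF cells per well in RPMI with 10% FBS, compounds were tested at 10 µM for 24 h at 37 °C in triplicate. Fixation used 3.7% formaldehyde. Staining used a rabbit anti-H1.0 antibody with an AlexaFluor 647 secondary, plus DAPI. Each value, H1.0 nuclear intensity or cell number, is a median of replicates shown as percent of the plate control, and HCC1569 values were smoothed for positional effects.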
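Note: TDF denotes transformed human dermal fibroblasts of mesenchymal origin.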

SMILES | cell number
CCCCCC(O)C=CC=CCCCCCCCCCC(=O)O (stereo unspecified) | 99.4
Cl.NC1C=CC=C(C(=O)O)C1 (stereo unspecified) [Gabaculine hydrochloride] | 103
Cc1[nH]nc2ccc(-c3cncc(OCC(N)Cc4ccccc4)c3)cc12 (stereo unspecified) | 58.8
O=C(NC1=CNNC1=C1N=c2ccc(CN3CCOCC3)cc2=N1)NC1CC1 | 23.5
c1cc(-c2cnn3cc(-c4ccc(N5CCNCC5)cc4)cnc23)c2cccnc2c1 | 22.7
CCN(CC)CCCC(C)Nc1c2ccc(Cl)cc2nc2ccc(OC)cc12.Cl.Cl (stereo unspecified) [Quinacrine dihydrochloride] | 67.6
COc1ccc(CNC(=O)Nc2ncc([N+](=O)[O-])s2)cc1 [GSK-3b Inhibitor VIII] | 91
S=C([S-])N1CCCC1.[NH4+] [Ammonium pyrrolidinedithiocarbamate] | 87.9
NC(CCC(=O)NC(CS)C(=O)NCC(=O)O)C(=O)O (stereo unspecified) [Glutathione] | 101
CCCCCC=CCC=CCC=CCC=CCCCCCC(=O)O [Adrenic acid (22:4 n-6)] | 99
Nc1ncnc2c1nc(N)n2[C@@H]1O[C@H](CO)[C@@H](O)[C@H]1O | 25.5
CCN(CC)CCCC(C)Nc1cc(/C=C/c2ccccc2Cl)nc2cc(Cl)ccc12 (stereo unspecified) | 6.31
O=C(c1ccc(Nc2nccc(-c3cc4ccccc4s3)n2)cc1)N1CCC(N2CCCC2)CC1 | 61.6
O=S(=O)(NCc1cccc2ccccc12)c1cc(Cl)c(Oc2cccc(N3CCNCC3)c2)s1 | 8.55
Cc1ccc([N+](=O)[O-])cc1S(=O)(=O)N(C)N=Cc1cnc2ccc(Br)cn12.Cl.O.O [PI 3-Ka Inhibitor VIII] | 45.7
CC1(C)CC=C(c2ccccc2)c2cc(/C=C/c3ccc(C(=O)O)cc3)ccc21 | 99.1
